Among the data in PubChem BioAssay (NCI) are growth inhibition values, retold here.

Structures are written as SMILES. “And” between values parts separate entries of the source, which are not always exact repeats. Equal entries are not always repeated. Compounds without any hit were thinned out: in the full panel of roughly 79,000, 15% have a hit. The source holds several records for some structures; these can differ, active in one and inactive in another. The source made the active and inactive calls. No stated cut-off is given here; in the data, active means growth inhibition above about 70%; inactive means the rest. Where a SMILES comes first, the peptide text is derived from it. The star is where a group is joined. Boc = CC(C)(C)OC(=O)*

Test [1] in a line: NCI Yeast Anticancer Drug Screen. Data for the rad50 strain (AID 155).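 Further: 0% = growth of vehicle-only cultures of the same strain.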 Conditions: S. cerevisiae rad50 strain growth inhibition; at 50.0 µM; stronger effect = higher value. An outline of the steps:
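Compounds were tested on a yeast strain with an engineered DNA damage repair alteration; the reported value is growth inhibition normalised to vehicle treatment.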

A short description of test [2]: NCI Yeast Anticancer Drug Screen. Data for the mec2-1 strain (AID 157). Conditions: S. cerevisiae mec2-1 strain, at 50.0 µM, stronger effect = higher value. An outline of the steps: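 mec2-1 yeast strain, carrying an alteration in DNA damage repair or cell cycle control, was exposed to compounds; growth inhibition was measured relative to vehicle-treated controls.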
A short description of test [3]: NCI Yeast Anticancer Drug Screen. Data for the sgs1 mgt1 strain (AID 161).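 Further: 0% = growth of cultures given vehicle only.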 Conditions: S. cerevisiae sgs1 mgt1 strain, at 50.0 µM, stronger effect = higher value. An outline of the steps:
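Growth of a repair-deficient yeast mutant was monitored after compound treatment and expressed as inhibition relative to vehicle-treated cultures.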

A short description of test [4]: NCI Yeast Anticancer Drug Screen. Data for the cln2 rad14 strain (AID 165).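 Further: 0% = growth equal to vehicle treated cultures.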 The settings on record: S. cerevisiae cln2 rad14 strain, at 50.0 µM, stronger effect = higher value. An outline of the steps: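 Yeast carrying cln2 and rad14 alterations (cell cycle control and DNA damage repair) were exposed to compounds. Growth inhibition was measured against vehicle-treated controls.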

Test [5] in a line: NCI Yeast Anticancer Drug Screen. Data for the bub3 strain (AID 167). The settings on record: S. cerevisiae bub3 mutant strain, at 50.0 µM, stronger effect = higher value. An outline of the steps:
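Growth of a checkpoint-deficient yeast mutant is measured after compound exposure. Values represent inhibition relative to vehicle.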

The nature of test [6]: NCI Yeast Anticancer Drug Screen. Data for the mlh1 rad18 strain (AID 175). The settings on record: S. cerevisiae mlh1 rad18 strain growth inhibition; at 50.0 µM; stronger effect = higher value. An outline of the steps: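 Growth inhibition of the yeast strain was measured after compound exposure and expressed relative to vehicle-treated controls. The strain carries defined defects in DNA damage repair.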

Turning to `CC(=O)CCC1CC(=O)OC1(C)C` (stereo unspecified), the growth inhibition in test [1] was -37.6% (inactive) and 0.75% (inactive); in test [2], -30% (inactive) and -11.2% (inactive); in test [3], -14.3% (inactive) and -15.4% (inactive); in test [4], 7.85% (inactive) and -5.75% (inactive); in test [5] it was -26.2% (inactive) and -5.35% (inactive); in test [6] it was -26.2% (inactive) and 23.8% (inactive).

As to `CC(=O)OC1COC(N2CCc3ccccc32)C(OC(C)=O)C1OC(C)=O` (stereo unspecified), the growth inhibition was -16.2% (inactive) and -19% (inactive) in test [1]; -2.95% (inactive) and -28% (inactive) in test [2]; -33% (inactive) and -34.4% (inactive) in test [3]; -6.75% (inactive) and -2.5% (inactive) in test [4]; -27.7% (inactive) and -17.9% (inactive) in test [5]; -25.2% (inactive) and -33.2% (inactive) in test [6].

Consider `O=C1CCSSCCC(=O)NCCN1`, for which the growth inhibition in test [1] is 7.95% (inactive) and -6.4% (inactive); in test [2], 8.6% (inactive) and -3.25% (inactive); in test [3], -5.75% (inactive) and 5.55% (inactive); in test [4], -2.5% (inactive) and 14.3% (inactive); in test [5], 6.65% (inactive) and 29% (inactive); in test [6], 16.2% (inactive) and 0.4% (inactive).

For `CC(=O)OCC1OC(Sc2nc(-c3ccc(Cl)cc3)c(C#N)c(=O)n2C2OC(COC(C)=O)C(OC(C)=O)C(OC(C)=O)C2OC(C)=O)C(OC(C)=O)C(OC(C)=O)C1OC(C)=O` (stereo unspecified), the growth inhibition was 8.9% (inactive) and 6.85% (inactive) in test [1]; 7.4% (inactive) and -3.8% (inactive) in test [2]; 9.7% (inactive) and -9.1% (inactive) in test [3]; -18.6% (inactive) and -12.2% (inactive) in test [4]; 9.75% (inactive) and -7.95% (inactive) in test [5]; 2.8% (inactive) and -46.5% (inactive) in test [6].

On to `O=C1NC(=S)S/C1=C/c1ccnc2ccccc12`, for which the growth inhibition in test [1] is 18.2% (inactive) and 6.7% (inactive); in test [2], 14.8% (inactive) and 9.3% (inactive); in test [3] it was 19.4% (inactive) and -3.1% (inactive); in test [4], 20.9% (inactive) and -32.1% (inactive); in test [5] it was 5.45% (inactive) and -8.75% (inactive); in test [6], 1.25% (inactive) and -11.6% (inactive).

Turning to `CC(=O)OCC(=O)c1ccc(-c2ccccc2)cc1`, the growth inhibition in test [1] is 6.55% (inactive) and 7.65% (inactive); in test [2], -14.8% (inactive) and 4.5% (inactive); in test [3] it was 14.1% (inactive); in test [4], 8.35% (inactive) and -22.8% (inactive); in test [5] it was 39.9% (inactive) and 28.6% (inactive); in test [6], 18.8% (inactive) and 23.9% (inactive).

On to `C[N+](C)(C)CCOC(=O)c1ccccc1CBr`, for which the growth inhibition was -10.6% (inactive) and 52.1% (inactive) in test [1]; 22.8% (inactive) and 96.6% (active) in test [2]; 16.8% (inactive) and 85.9% (active) in test [3]; 40.9% (inactive) and 97.7% (active) in test [4]; 35.5% (inactive) and 99.2% (active) in test [5]; 3.95% (inactive) and 64.9% (inactive) in test [6].

Consider `O=C(CCl)NC(Cc1c[nH]c2ccccc12)C(=O)O` (stereo unspecified), for which the growth inhibition in test [1] is -7.95% (inactive) and 9.8% (inactive); in test [2] it was -50.7% (inactive) and -0.75% (inactive); in test [3], 1.1% (inactive) and -0.95% (inactive); in test [4], 23.3% (inactive) and 14.8% (inactive); in test [5] it was -10.2% (inactive) and 8.7% (inactive); in test [6] it was 4.25% (inactive) and -1.05% (inactive).

Take `COC(=O)c1cccc2c[n+]3c(cc12)-c1[nH]c2cc(OC)ccc2c1CC3`: the growth inhibition in test [1] was 4.55% (inactive) and 53% (inactive); in test [2], -16.9% (inactive) and 8.8% (inactive); in test [3], -0.05% (inactive) and 21.1% (inactive); in test [4], -8.05% (inactive) and -7.6% (inactive); in test [5] it was 4.6% (inactive) and 13.1% (inactive); in test [6], 14.6% (inactive) and 13.7% (inactive).

On to `CCCCOc1ccc2nc3cc(Cl)ccc3c(Cl)c2n1`, for which the growth inhibition in test [1] was 1.85% (inactive) and -16.5% (inactive); in test [2], -10.8% (inactive) and -43.5% (inactive); in test [3], -9.75% (inactive) and 22.9% (inactive); in test [4], 5.7% (inactive) and 17.4% (inactive); in test [5] it was -12.2% (inactive) and 8.6% (inactive); in test [6], 25.8% (inactive) and 3.55% (inactive).

For the compound `O=C1NC(=O)C(=Nc2c(O)[nH]c(=O)[nH]c2=O)C(=O)N1`, the growth inhibition was 2.65% (inactive) and -11% (inactive) in test [1]; -11.9% (inactive) and -14.3% (inactive) in test [2]; 2.3% (inactive) and -10.6% (inactive) in test [3]; -25.2% (inactive) and -31.8% (inactive) in test [4]; 1.1% (inactive) and 16.6% (inactive) in test [5]; 12.1% (inactive) and -13.1% (inactive) in test [6].

On to `CC(C)(CO)C(O)C(=O)NCCS(=O)(=O)O` (stereo unspecified), for which the growth inhibition is -6.8% (inactive) and -16.3% (inactive) in test [1]; -4.35% (inactive) and -1.8% (inactive) in test [2]; 15.2% (inactive) and 3.4% (inactive) in test [3]; -14% (inactive) and -11.9% (inactive) in test [4]; 9.05% (inactive) and 21.9% (inactive) in test [5]; -3.1% (inactive) and -27.3% (inactive) in test [6].

With `O=c1[nH][nH]c(=O)c2ccccc12`, the growth inhibition is 7.4% (inactive) and 8.6% (inactive) in test [1]; -24.6% (inactive) and -7.45% (inactive) in test [2]; -23.8% (inactive) and -6.7% (inactive) in test [3]; -1.3% (inactive) and -12.8% (inactive) in test [4]; -10.3% (inactive) and -0.95% (inactive) in test [5]; 2.75% (inactive) and 25.1% (inactive) in test [6].

With `COC(=O)C(C)NC(=O)C(CCSC)NC(=O)C(Cc1ccccc1)NC(=O)OC(C)(C)C` (stereo not drawn) (Boc-Phe-Met-Ala-OMe; configuration not given here), the growth inhibition in test [1] was -7.05% (inactive) and 1.75% (inactive); in test [2], -15.3% (inactive) and 1.15% (inactive); in test [3], 2.4% (inactive) and 6.3% (inactive); in test [4], 5.05% (inactive) and 10.7% (inactive); in test [5], 0.15% (inactive) and -11.9% (inactive); in test [6] it was 12.4% (inactive) and -70.9% (inactive).

For the compound `CCCCNC(=S)S`, the growth inhibition in test [1] was -1.1% (inactive) and -33.5% (inactive); in test [2], -19.8% (inactive) and -30.9% (inactive); in test [3], 0.65% (inactive) and -20.4% (inactive); in test [4], -7.65% (inactive) and -14.2% (inactive); in test [5] it was 11% (inactive) and -23.7% (inactive); in test [6] it was -6.9% (inactive) and -22.5% (inactive).

Turning to `CC(C)CC(NC(=O)COc1ccccc1Cl)C(=O)O` (stereo unspecified), the growth inhibition in test [1] was -9.6% (inactive) and 5.05% (inactive); in test [2], 15.5% (inactive) and 14.3% (inactive); in test [3], 3.4% (inactive) and 6.9% (inactive); in test [4], -11.8% (inactive) and -9.2% (inactive); in test [5], 1.25% (inactive) and 7.15% (inactive); in test [6] it was -8.75% (inactive) and -13.3% (inactive).

`CCCSc1nc(COC(=O)NC)c(COC(=O)NC)n1C`: the growth inhibition in test [1] was -5.1% (inactive) and -10% (inactive); in test [2] it was -25.1% (inactive) and 2% (inactive); in test [3], -5.8% (inactive) and -9.1% (inactive); in test [4] it was -12% (inactive) and 2.95% (inactive); in test [5], -5.1% (inactive) and -2% (inactive); in test [6], -20.4% (inactive) and 4.85% (inactive).

Turning to `Cc1ccc(S(=O)(=O)Nc2cc(=O)[nH]c3c2CCC3)cc1`, the growth inhibition was -2.05% (inactive) and 43.4% (inactive) in test [1]; -4.75% (inactive) and 18.3% (inactive) in test [2]; 9.25% (inactive) and -26.8% (inactive) in test [3]; -52% (inactive) and 0.65% (inactive) in test [4]; -18% (inactive) and 24.2% (inactive) in test [5]; -6.2% (inactive) and 2.9% (inactive) in test [6].

Take `O=CNc1ccc(C(F)(F)F)cc1`: the growth inhibition is -16.9% (inactive) and 16.4% (inactive) in test [1]; -6.85% (inactive) and -3.6% (inactive) in test [2]; -3.3% (inactive) and 6.35% (inactive) in test [3]; -10.9% (inactive) and 14.7% (inactive) in test [4]; -8.8% (inactive) and 25.4% (inactive) in test [5]; 5.3% (inactive) and 10.9% (inactive) in test [6].

For the compound `CCOC(=O)c1ccc(N=[N+]([O-])c2ccc(C(=O)OCC)cc2)cc1`, the growth inhibition in test [1] was -10.8% (inactive) and -4.1% (inactive); in test [2] it was -4.95% (inactive) and -4.3% (inactive); in test [3], 2.8% (inactive) and -7.65% (inactive); in test [4], -6% (inactive) and -3.25% (inactive); in test [5], -40.5% (inactive) and -19.9% (inactive); in test [6] it was -13.4% (inactive) and 19.8% (inactive).

Take `CCOC(=O)C(N)CS` (stereo unspecified): the growth inhibition in test [1] is -1.35% (inactive) and -31.1% (inactive); in test [2], -22.8% (inactive) and -66.1% (inactive); in test [3], -2.5% (inactive) and -6.05% (inactive); in test [4], -26.9% (inactive) and 7.05% (inactive); in test [5] it was -28.3% (inactive) and -30.7% (inactive); in test [6], 4.95% (inactive) and -27.9% (inactive).
